Assay outcomes: PubChem BioAssay, National Center for Advancing Translational Sciences (NCATS)
JMJD2A Tudor = blocks the human JMJD2A Tudor domain | AlphaScreen JMJD2A-Tudor / H3K4me3 peptide binding | Potency, µM (series often up to 114 µM), without a hit: at the highest dose activity change, negative = inhibition, hits mostly inhibitors | actives 4.4% (n = 390,000) | AID 504339; further: on the % scale 0 is the no-effect control and ±100 the full control effect; nearly all actives have a fitted effect of over 50% in size
Target sequence (O75164 whole entry, looked up, the tested form may be a part): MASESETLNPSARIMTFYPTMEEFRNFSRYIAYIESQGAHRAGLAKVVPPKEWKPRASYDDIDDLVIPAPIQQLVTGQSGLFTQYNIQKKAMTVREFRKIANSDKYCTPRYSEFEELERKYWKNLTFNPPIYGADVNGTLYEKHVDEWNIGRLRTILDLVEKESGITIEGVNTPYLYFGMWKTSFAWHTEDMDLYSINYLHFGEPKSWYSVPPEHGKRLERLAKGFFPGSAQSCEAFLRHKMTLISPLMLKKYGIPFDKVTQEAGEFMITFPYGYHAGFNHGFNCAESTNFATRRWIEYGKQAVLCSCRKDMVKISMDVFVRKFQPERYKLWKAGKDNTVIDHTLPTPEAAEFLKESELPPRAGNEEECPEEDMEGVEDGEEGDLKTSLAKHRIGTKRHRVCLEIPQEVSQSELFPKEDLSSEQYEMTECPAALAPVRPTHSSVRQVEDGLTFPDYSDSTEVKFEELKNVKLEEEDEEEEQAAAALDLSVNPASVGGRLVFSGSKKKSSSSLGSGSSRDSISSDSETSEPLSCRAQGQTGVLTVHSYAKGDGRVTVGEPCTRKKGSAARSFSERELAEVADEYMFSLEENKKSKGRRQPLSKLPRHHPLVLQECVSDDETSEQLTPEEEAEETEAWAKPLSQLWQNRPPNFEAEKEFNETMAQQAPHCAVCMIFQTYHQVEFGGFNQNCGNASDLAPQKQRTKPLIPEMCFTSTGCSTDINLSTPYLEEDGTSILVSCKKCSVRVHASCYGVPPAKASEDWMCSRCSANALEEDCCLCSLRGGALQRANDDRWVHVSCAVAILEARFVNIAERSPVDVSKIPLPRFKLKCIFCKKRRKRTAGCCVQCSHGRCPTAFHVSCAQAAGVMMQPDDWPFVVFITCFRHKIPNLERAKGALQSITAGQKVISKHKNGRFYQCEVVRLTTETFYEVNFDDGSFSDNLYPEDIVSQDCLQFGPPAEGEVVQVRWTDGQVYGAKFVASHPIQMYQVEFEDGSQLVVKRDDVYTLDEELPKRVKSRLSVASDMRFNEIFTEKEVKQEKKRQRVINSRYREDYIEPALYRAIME
G9a inh = blocks human histone lysine methyltransferase G9a. Q96KQ7. G9a H3K9 monomethylation, AlphaScreen, 2 h. Potency, µM (highest dose often 102 µM), inactives show at the top dose activity, negative = inhibition, most hits filed as inhibitors. actives 8.8% (n = 350,000); further: on the % scale 0 is the no-effect control and ±100 the full control effect; nearly all actives have a fitted effect of over 75% in size
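Methyltransferase reactions run at room temperature for 2 h (20 nM enzyme, 500 nM biotin-H3K9 peptide, 20 uM SAM) after a 15 min compound preincubation; product detected by AlphaScreen beads and anti-H3K9me1 antibody.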
HP1b chromo inh = inhibitors of HP1-beta chromodomain binding to methylated histone tails; P83916; AlphaScreen HP1-beta / biotin-H3K9me3 peptide binding; Potency, µM (highest dose often 114 µM), without a hit: at the top dose activity change, negative = inhibition, actives largely listed as inhibitors; actives 0.56% (n = 390,000); AID 540317; further: nearly all actives have a fitted effect of over 70% in size
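AlphaScreen: HP1-beta (50 nM) preformed 30 min with biotin-H3(1-18)K9me3 peptide (50 nM) in PBS pH 7.4, 0.01% Tween-20. Compound added for 30 min at RT, then streptavidin donor/nickel chelate acceptor beads (10 ug/mL) for 30 min.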
BAZ2B block = inhibitors of human BAZ2B bromodomain | AlphaScreen BAZ2B-H3K14Ac peptide displacement | AID 504333 | actives 4.4% (n = 360,000) | Potency, µM (titrated, usually from 114 µM), inactives show at the highest dose activity change, negative = inhibition, hits mostly inhibitors; further: on the % scale 0 is the no-effect control and ±100 the full control effect; nearly all actives have a fitted effect of over 60% in size
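BAZ2B 50 nM plus b-H3(5-23)K14Ac 50 nM, PBS pH 7.4/0.01% Tween-20, 30 min RT; compound added (max 110 uM), 30 min RT; streptavidin donor/Ni-chelate acceptor beads 10 ug/mL final, 20 min dark; AlphaScreen read.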
L3MBTL1 block = blocks human L3MBTL1 | Q9Y468 | AlphaScreen L3MBTL1–H3K9me1 peptide binding | Potency, µM (highest dose often 57.1 µM), for the others: at the highest dose activity, negative = inhibition, actives largely listed as inhibitors | actives 0.66% (n = 230,000) | AID 485360; further: on the % scale 0 is the no-effect control and ±100 the full control effect; nearly all actives have a fitted effect of over 60% in size
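First, the protein-peptide complex forms for 30 min at room temperature (L3MBTL1 50 nM, biotinylated H3K9me1 peptide 75 nM). Next, compounds are pin-transferred and incubated 30 min. Finally, AlphaScreen beads are added and read after 30 min.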
Sfp PPTase inh = blocks B. subtilis Sfp PPTase activity. Q9F4F7. Potency, µM, for inactives: largest response in the series, negative = inhibition, actives largely listed as inhibitors. actives 3.5% (n = 310,000). Biochemical Sfp PPTase activity, qHTS;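 further: the enzyme is Sfp with the accession as filed and its product quenches rhodamine fluorescence; 0% = enzyme reaction without inhibitor and -100% = no enzyme wells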
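Fluorescence-quenching assay with 15 nM Sfp, 5 uM rhodamine-CoA and 12.5 uM BHQ-2-labelled ybbR peptide in pH 7.6 Hepes/MgCl2 buffer. Enzyme was pre-incubated with compound for 15 min at room temperature. Rate was taken from the 30-min fluorescence change (525/598 nm).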
Starred values were filed as active, the others as inactive; ! = repeats disagree; [ ] = another dose, or the depositor's remark. Compounds with a hit are over-represented: about 12% of the library has one in this group of screens. The call rests on the fitted dose curve; in most records, active means well fitted curve in the direction sought with a large enough effect; inconclusive means small, poorly fitted or top-dose-only effect, or another doubt; inactive means no such curve, though single readings can be large; an effect the other way counts as inactive or inconclusive. Potency means the concentration at half of the fitted maximal effect.

For CC(C)(O)[C@@H]1C2OC(=O)[C@@H]1[C@]1(O)C[C@H]3O[C@]34C(=O)O[C@H]2[C@]14C the results were Sfp PPTase inh 12.7%.
For COc1ccc(C(c2nnnn2CC2CCCO2)N2CCN(c3ccccc3)CC2)cc1 (stereo unspecified) the results were JMJD2A Tudor inconclusive, G9a inh -41.7%[59 µM], HP1b chromo inh -1.2%, BAZ2B block 50.1µM*, L3MBTL1 block 3.7% and Sfp PPTase inh inconclusive.
For COP(=S)(OC)Oc1ccc(Sc2ccc(OP(=S)(OC)OC)cc2)cc1 the results were JMJD2A Tudor 113.1%, G9a inh inconclusive, HP1b chromo inh 138.8% and Sfp PPTase inh 39.8µM*.
O=C(CF)NC(NC(=S)Nc1cccc([N+](=O)[O-])c1)C(Cl)(Cl)Cl (stereo unspecified) was read as JMJD2A Tudor -28.2%, G9a inh 35.5µM*, HP1b chromo inh 19.8%, BAZ2B block -38.9% and Sfp PPTase inh -3.0%.
`O=C(/C=C/c1ccccc1)NC(=S)N1C[C@H]2C[C@H](C1)c1cccc(=O)n1C2` gave JMJD2A Tudor -24.5%, G9a inh 31.6µM*, HP1b chromo inh 9.3%, BAZ2B block -2.4%, L3MBTL1 block 2.5% and Sfp PPTase inh -15.2%.
Screening CN(C(=O)CSc1nc2ccc(NC(=O)COc3ccc(Cl)cc3)cc2s1)c1ccccc1 returned JMJD2A Tudor -8.3%, G9a inh 6.9%[59 µM], HP1b chromo inh 39.0% and BAZ2B block -3.7%.
`Cc1cc(=O)oc2cc(Oc3ccc([N+](=O)[O-])cc3C(F)(F)F)ccc12` gave JMJD2A Tudor inconclusive and HP1b chromo inh -2.2%.
Screening COc1ccc(NC(=S)NC(NC(=O)CF)C(Cl)(Cl)Cl)cc1[N+](=O)[O-] (stereo unspecified) returned JMJD2A Tudor inconclusive, G9a inh 22.4µM*, HP1b chromo inh inconclusive, BAZ2B block inconclusive, L3MBTL1 block -3.0% and Sfp PPTase inh -8.3%.
For CCOc1ccc(CN(CCc2ccc3c(c2)OCO3)Cc2cccc(OC)c2)cc1 the results were JMJD2A Tudor 6.31µM*, G9a inh 2.24µM*, HP1b chromo inh inconclusive and BAZ2B block 31.6µM*.
For CCC1(c2ccccc2)CCC(=O)NC1=O (stereo unspecified) the results were G9a inh 8.5%[59 µM] and Sfp PPTase inh 16.6%.
For Cc1oc(-c2ccc(Cl)cc2)nc1CN1CCC(C(=O)NCCCN2CCN(c3cccc(Cl)c3)CC2)CC1 the results were JMJD2A Tudor inconclusive, G9a inh 10µM*, HP1b chromo inh -11.6% and BAZ2B block inconclusive.
For O=C1NC(=S)N(c2ccc(F)cc2)C(=O)/C1=C/c1ccco1 the results were G9a inh inconclusive, BAZ2B block 1.78µM*, L3MBTL1 block -93.6% and Sfp PPTase inh 25.1µM*.
`O=C(O)C(O)(c1ccccc1)C1CCCC1` (stereo unspecified) gave JMJD2A Tudor 1.3%, G9a inh 25.1µM*, HP1b chromo inh 46.1%, BAZ2B block inconclusive, L3MBTL1 block 4.4% and Sfp PPTase inh 7.7%.
For COc1ccc(C(C)=O)cc1CC(C(=O)c1ccc(F)cc1)N(C)C (stereo unspecified) the results were JMJD2A Tudor -15.8%, G9a inh 1.8%[59 µM], HP1b chromo inh 6.3%, BAZ2B block -22.7%, L3MBTL1 block -1.9% and Sfp PPTase inh -1.5%.
For CN1C(=O)NC(=O)/C(=C/c2ccc([N+](=O)[O-])o2)C1=O the results were JMJD2A Tudor 22.4µM*, HP1b chromo inh 50.1µM*, BAZ2B block 50.1µM*, L3MBTL1 block 25.1µM* and Sfp PPTase inh 17.8µM*.
`O=C(N/N=C/c1c(O)n(C2CCCCC2)c(=S)[nH]c1=O)c1ccccc1` gave JMJD2A Tudor 79.4µM*, G9a inh inconclusive, HP1b chromo inh 68.4%, BAZ2B block -0.8% and Sfp PPTase inh 25.6%.
O=C1NC(=S)NC(=O)C1=Cc1c(Cl)cccc1Cl was read as JMJD2A Tudor -12.4% and HP1b chromo inh 3.7%[57 µM].
`CCOc1cc2c(cc1OCC)-n1cccc1C(c1c(O)cccc1OC)NC2` (stereo unspecified) gave JMJD2A Tudor 50.1µM*, G9a inh -12.3%[2.33 µM], HP1b chromo inh -22.6%, BAZ2B block 44.7µM* and Sfp PPTase inh 1.8%.
For CC(C)c1ccc(-n2c(O)c(/C=N/NC(=O)c3ccccc3O)c(=O)[nH]c2=S)cc1 the results were JMJD2A Tudor 79.4µM*, HP1b chromo inh 20.5%, BAZ2B block 50.1µM*, L3MBTL1 block -41.7% and Sfp PPTase inh -30.1%.
`CCC(=O)O[C@@](Cc1ccccc1)(c1ccccc1)[C@@H](C)CN(C)C` gave G9a inh 25.4%[21.5 µM] and Sfp PPTase inh 7.8%.
`COc1cc(C=C(C#N)C#N)cc(O)c1O` gave G9a inh 2.51µM*.
CC1(C)[C@@H](C=C(Cl)Cl)[C@@H]1C(=O)OCc1c(F)c(F)cc(F)c1F was read as G9a inh 44.1%[12.7 µM] and Sfp PPTase inh -8.2%.
For CC/C(=N\NC(=S)Nc1ccccc1)c1c(O)[nH]c(=O)[nH]c1=O the results were JMJD2A Tudor -9.2%, G9a inh -130.8%[59 µM], HP1b chromo inh 22.8%, BAZ2B block -5.4% and Sfp PPTase inh 22.4µM*.
`C=CC[n+]1c(-c2ccc(C)cc2)csc1Nc1c(C)n(C)n(-c2ccccc2)c1=O` gave JMJD2A Tudor -26.8%, G9a inh 17.8µM*, HP1b chromo inh 4.3%, BAZ2B block inconclusive, L3MBTL1 block inconclusive and Sfp PPTase inh -1.1%.
For CCOC(=O)c1c(/N=C/C2C(=O)NC(=S)NC2=O)sc(C)c1C the results were G9a inh 35.5µM*, BAZ2B block -10.1%, L3MBTL1 block -9.0% and Sfp PPTase inh 25.1µM*.
Screening O=C1NC(=O)N(C2CCCCC2)C(=O)C1C1c2ccccc2C(=O)N1Cc1ccccc1 (stereo unspecified) returned JMJD2A Tudor 6.2%, G9a inh 56.2µM*, HP1b chromo inh 40.0%, BAZ2B block -24.5%, L3MBTL1 block -2.1% and Sfp PPTase inh 2.4%.
